From PubChem BioAssay (EPA / NIEHS)
Results filed as inconclusive are left out. The source made the active and inactive calls. Rule for the calls: active = hit-call score of the fitted dose curve at least 0.9, where 1 is the maximum; inconclusive = response in the unintended direction; inactive = score below 0.9. Where a SMILES comes first, the peptide text is derived from it. [ ]: non-standard residue; d: D form. pGlu = O=C1CC[C@@H](C(=O)O)N1; Thz = O=C(O)[C@@H]1CSCN1

Assays:
[1] = TOX21_p53_BLA_p2_viability: Viability Assessment in the Tox21 HCT-116 p53 Agonism Beta-lactamase Assay, Phase 2 (AID 2283591);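 note: actives lower the ATP signal meaning cytotoxicity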
In short: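 Cytotoxicity readout: CellTiter-Glo ATP luminescence, 30 min at room temperature, after the beta-lactamase read. Cells were HCT116 exposed 16 h at 37C to compounds pin-transferred at 217-fold dilution from DMSO stocks.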

[2] = biological target: Cellular tumor antigen p53 (Homo sapiens) (UniProt P04637); assay: TOX21_p53_BLA_p2_ratio: Tox21 HCT-116 p53 Agonism Beta-lactamase Assay, Ratio, Phase 2 (AID 2283592)
Cellular tumor antigen p53 (Homo sapiens), sequence (P04637 whole entry, looked up): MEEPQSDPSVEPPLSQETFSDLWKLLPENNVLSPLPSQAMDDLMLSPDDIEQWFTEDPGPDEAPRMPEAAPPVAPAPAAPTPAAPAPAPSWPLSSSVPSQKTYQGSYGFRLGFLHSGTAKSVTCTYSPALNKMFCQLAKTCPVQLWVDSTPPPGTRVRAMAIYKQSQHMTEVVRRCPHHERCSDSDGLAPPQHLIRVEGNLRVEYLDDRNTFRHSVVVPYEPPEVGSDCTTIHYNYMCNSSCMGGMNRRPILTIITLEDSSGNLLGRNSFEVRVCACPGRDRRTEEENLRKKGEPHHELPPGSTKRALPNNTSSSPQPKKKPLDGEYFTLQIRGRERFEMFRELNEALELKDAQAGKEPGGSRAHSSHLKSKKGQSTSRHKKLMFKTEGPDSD
In short: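 HCT-116 cells with p53-responsive beta-lactamase reporter, 4000 cells/well, preincubated 5 h, then compound in DMSO (217-fold dilution) for 16 h at 37C. CCF4-AM substrate 2 h at room temperature; 460/530 nm emission ratio fitted upward versus DMSO.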

[3] = biological target: Cellular tumor antigen p53 (Homo sapiens) (UniProt P04637); assay: TOX21_p53_BLA_p3_ratio: Tox21 HCT-116 p53 Agonism Beta-lactamase Assay, Ratio, Phase 3 (AID 2283596)
In short: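 HCT116 p53-bla cells (4000/well) given compound in DMSO (217-fold dilution) after 5 h, incubated 16 h at 37C. CCF4-AM substrate 2 h at room temperature; 460/530 nm emission ratio, gain fitted against DMSO.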

[4] = TOX21_p53_BLA_p4_viability: Viability Assessment in the Tox21 HCT-116 p53 Agonism Beta-lactamase Assay, Phase 4 (AID 2283597);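 note: hits lower the luminescence signal meaning cytotoxicity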
In short: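 HCT-116 p53-bla cells, 4000/well, dosed after 5 h attachment and incubated 16 h at 37 °C, 5% CO2. Viability from CellTiter-Glo ATP luminescence after 30 min at room temperature, taken after the beta-lactamase read; loss of signal indicates cytotoxicity.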

[5] = biological target: Cellular tumor antigen p53 (Homo sapiens) (UniProt P04637); assay: TOX21_p53_BLA_p4_ratio: Tox21 HCT-116 p53 Agonism Beta-lactamase Assay, Ratio, Phase 4 (AID 2283601)
In short: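 Signal is the blue/green (460nm/530nm) ratio of cleaved versus uncleaved CCF4-AM substrate, read after 2 h substrate loading. Cells were HCT116 carrying the p53-responsive beta-lactamase reporter, dosed 16 h at 37C, 5% CO2; CellTiter-Glo measured in parallel.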

[6] = biological target: Cellular tumor antigen p53 (Homo sapiens) (UniProt P04637); assay: TOX21_p53_BLA_p5_ratio: Tox21 HCT-116 p53 Agonism Beta-lactamase Assay, Ratio, Phase 5 (AID 2283599)
In short: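 Beta-lactamase reporter ratio (blue 460 nm over green 530 nm, 405 nm excitation) after 2 h CCF4-AM loading, in HCT-116 cells exposed 16 h at 37 C to compounds pinned at 217-fold dilution. Increases relative to DMSO baseline scored.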

PGR (gene 5241) [7] = biological target: PGR (gene 5241) (UniProt P06401); assay: TOX21_PR_BLA_Followup_Antagonist_ratio: Tox21 HEK293 Progesterone Receptor (PR) Antagonism Beta-lactamase Follow-Up Assay, Ratio (AID 2283934)
PGR (gene 5241), sequence (P06401 whole entry, looked up): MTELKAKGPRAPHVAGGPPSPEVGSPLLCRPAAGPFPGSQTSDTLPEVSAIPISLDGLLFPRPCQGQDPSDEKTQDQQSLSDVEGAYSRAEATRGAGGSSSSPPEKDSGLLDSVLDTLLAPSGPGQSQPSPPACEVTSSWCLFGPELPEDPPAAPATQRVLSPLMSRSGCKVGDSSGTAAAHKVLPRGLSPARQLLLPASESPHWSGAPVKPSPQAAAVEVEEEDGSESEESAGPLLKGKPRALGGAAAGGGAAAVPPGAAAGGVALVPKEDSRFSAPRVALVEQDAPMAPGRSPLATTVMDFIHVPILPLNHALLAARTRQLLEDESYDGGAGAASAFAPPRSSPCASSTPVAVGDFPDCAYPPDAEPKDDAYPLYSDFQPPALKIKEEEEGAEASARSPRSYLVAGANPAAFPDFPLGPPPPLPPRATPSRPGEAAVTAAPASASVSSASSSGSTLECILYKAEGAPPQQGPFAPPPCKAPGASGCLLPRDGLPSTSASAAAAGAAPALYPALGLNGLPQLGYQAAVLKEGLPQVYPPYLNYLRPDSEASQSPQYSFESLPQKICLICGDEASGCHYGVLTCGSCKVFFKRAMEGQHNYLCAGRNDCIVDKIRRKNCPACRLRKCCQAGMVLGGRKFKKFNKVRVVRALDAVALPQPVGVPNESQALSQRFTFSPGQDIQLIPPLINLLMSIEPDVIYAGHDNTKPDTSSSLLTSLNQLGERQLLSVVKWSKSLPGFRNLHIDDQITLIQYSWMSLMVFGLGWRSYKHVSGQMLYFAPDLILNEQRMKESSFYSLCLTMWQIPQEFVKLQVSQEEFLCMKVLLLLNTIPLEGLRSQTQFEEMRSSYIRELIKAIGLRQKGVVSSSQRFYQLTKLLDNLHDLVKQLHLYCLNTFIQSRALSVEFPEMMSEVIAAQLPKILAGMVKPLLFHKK
In short: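 HEK293T PR-UAS-bla, 2% CS-FBS; 6 hr plating, then cpd + R5020 (1 nM final), 16 hr 37C/5% CO2. B/G FRET substrate 2 h RT. Ratio ch2/ch1 vs DMSO; CellTiter-Glo viability multiplexed, autofluorescence checked.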

[8] = TOX21_PR_BLA_Followup_Agonist_viability: Viability Assessment in the Tox21 HEK293 Progesterone Receptor (PR) Agonism Beta-lactamase Follow-Up Assay (AID 2283935);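 note: signal loss means lower viability so actives are cytotoxic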
In short: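 HEK293T PR-UAS-bla, 3,000 cells/well, 2% CS-FBS; 6 hr pre-incubation; cpd in DMSO, 16 hr 37C; LiveBLAzer 2 hr RT, then CellTiter-Glo 30 min RT, luminescence. Decrease = lost viability.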

[9] = TOX21_PR_BLA_Followup_Antagonist_viability: Viability Assessment in the Tox21 HEK293 Progesterone Receptor (PR) Antagonism Beta-lactamase Follow-Up Assay (AID 2283936);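 note: hits lower the luminescence signal meaning cytotoxicity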
In short: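 PR-UAS-bla HEK293T cells (3,000/well, 2% charcoal-stripped FBS) given compound plus R5020 agonist, 16 h at 37C. CellTiter-Glo added after bla read, 30 min at room temperature; luminescence loss indicates cytotoxicity.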

PGR (gene 5241) [10] = biological target: PGR (gene 5241) (UniProt P06401); assay: TOX21_PR_LUC_Followup_Antagonist: Tox21 HEK293 Progesterone Receptor (PR) Antagonism Luciferase Follow-Up Assay (AID 2283938);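 note: curve fitted upward as signal gain over DMSO baseline despite antagonist label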
In short: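 HEK293-PR-A-luc cells, 3,000/well, preincubated 5 h at 37C before compound addition in DMSO; 16 h compound exposure at 37C. ONE-Glo luciferase luminescence read after 30 min at room temperature, fitted relative to DMSO baseline.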

[11] = TOX21_PR_LUC_Followup_Antagonist_viability: Viability Assessment in the Tox21 HEK293 Progesterone Receptor (PR) Antagonism Luciferase Follow-Up Assay (AID 2283940)
In short: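 Multiplexed viability counter-screen: after 5 days in charcoal-stripped-FBS medium, HEK293-PR-A-luc cells are plated, pinned with DMSO-dissolved compounds for 16 h at 37C, and ATP content is quantified luminescently via CellTiter-Glo.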

[12] = TOX21_PR_LUC_Followup_Agonist_viability: Viability Assessment in the Tox21 HEK293 Progesterone Receptor (PR) Agonism Luciferase Follow-Up Assay (AID 2283941);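 note: loss of signal means cytotoxicity so actives lower viability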
In short: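 Cells were kept 5 days in charcoal-stripped serum medium before plating HEK293-PR-A-luc at 3,000 cells/well. After 5 h they received DMSO-dissolved compound and incubated 16 h at 37C. Viability was taken from CellTiter-Glo ATP luminescence.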

[13] = TOX21_p53_BLA_p5_viability: Viability Assessment in the Tox21 HCT-116 p53 Agonism Beta-lactamase Assay, Phase 5 (AID 2283600)
In short: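 HCT-116 p53 beta-lactamase reporter cells, 4000/well, were exposed to compound (pin transfer, 217-fold dilution) for 16 hours at 37C. Cellular ATP was read by CellTiter-Glo luminescence after 30 min at room temperature.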

Measured: outcome

O=c1[nH]c2cc(C(F)(F)F)c(N3CCOCC3)cc2n(CP(=O)(O)O)c1=O
inactive: [1] | [2] | [3] | [4] | [5]

c1ccc2c(c1)CCc1ccccc1N2
not listed: [13]
inactive: all other assays above

COc1ccc(C(=O)c2ccc(OC)cc2O)c(O)c1
inactive: [1] | [2] | [3] | [4] | [5]

COc1ccc(C(=O)Nc2ccccc2CCC2CCCCN2C)cc1 (stereo not drawn)
inactive: [1] | [2] | [3] | [4] | [13]

OC[C@H]1O[C@@H](n2cnc3c2NC=NC[C@H]3O)C[C@@H]1O
inactive: [1] | [2] | [3] | [4] | [13] | [5]

COS(=O)(=O)C(F)(F)F
inactive: [1] | [2] | [3] | [4] | [13] | [5]

N#C/C(=C1\SCC(c2ccccc2Cl)S1)n1ccnc1 (stereo not drawn)
inactive: [1] | [2] | [3] | [4] | [6] | [5]

CC[N+](CC)(CC)CCC(O)(c1ccccc1)C1CCCCC1 (stereo not drawn)
inactive: [1] | [2] | [3] | [4] | [13] | [5]

O=C1CC[C@@H](C(=O)N2CSC[C@H]2C(=O)O)N1 ([pGlu]-[Thz]-OH)
inactive: [1] | [2] | [3] | [6]

Nc1ccc(S(=O)(=O)NCc2ccccc2)cc1
inactive: [1] | [2] | [3] | [4] | [13]

O=C(O)c1ccccc1OP(=O)(O)O
inactive: [1] | [2] | [3] | [4] | [5]

Cc1ccccc1OCC1CO1 (stereo not drawn)
inactive: [1] | [2] | [3] | [4] | [13] | [5]

CCCCOC(=O)CC
inactive: [1] | [2] | [3] | [4] | [13]

CCC(=O)Oc1ccc2c(c1)CC[C@@H]1[C@@H]2CC[C@]2(C)[C@@H](OC(=O)CC)CC[C@@H]12
inactive: [1] | [2] | [3] | [4] | [13]

COc1cc2c(c(OC)c1OC)-c1c(cc3c(c1OC)OCO3)C[C@@H](C)[C@](C)(O)C2
inactive: [1] | [2] | [3] | [4] | [5]

C1CCC2OC2C1 (stereo not drawn)
inactive: [1] | [2] | [3] | [4] | [13] | [5]

CC1CC(C)C(=O)C1=O (stereo not drawn)
inactive: [1] | [2] | [3] | [6]

CN1C(=O)CC(c2ccccc2)C1=O (stereo not drawn)
inactive: [1] | [2] | [3] | [6] | [13] | [5]

Cc1c(NC(=O)c2cccnc2)c(=O)n(-c2ccccc2)n1C
inactive: [1] | [2] | [3] | [6] | [13]

CCOC(=O)c1c[nH]c2cc(OCC(C)C)c(OCC(C)C)cc2c1=O
inactive: [1] | [2] | [3] | [6] | [13] | [5]
